Compounds with a hit are over-represented: about 3.4% of the library has one in this group of screens.
TEAD-YAP block = TEAD-YAP interaction inhibition. inhibition, % at 9.12 µM. 640,000 compounds, 1.4% hits. HEK-TIYL cells, TEAD-Gal4/YAP UAS-luciferase luminescence; in the data active = inhibition above about 32%;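 note: 0% = median of test compound wells and 100% = reference inhibitor wells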
MITF primary = blocks human microphthalmia-associated transcription factor. AlphaScreen MITF homodimerization, bead proximity signal. inhibition, % at 2.6 µM. 650,000 compounds, 0.91% hits. AID 1259374; in the data active = inhibition above about 50%;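 note: 0% = vehicle wells with protein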
FBW7 activator = human FBW7 E3 ligase activation, primary screen. Q969H0. AlphaScreen FBW7–phospho-cyclin E peptide binding, activator screen. normalized activity (activation), % at 26.1 µM. 650,000 compounds, 0.13% hits. AID 1259310; in the data active = normalized activity above about 1.9%;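 note: purified mutant Fbw7 with reduced substrate affinity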
GPR151 activ = activators of human GPR151 | AID 1508602 | 650,000 compounds, 1% hits | Q8TDV0 | activation, % at 11.2 µM | PathHunter beta-arrestin GPR151 cells, luminescence; in the data active = activation above about 4.9%;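 note: 0% = median of compound wells and 100% = cells with positive control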
An asterisk follows results filed as active.

SMILES | TEAD-YAP block | MITF primary | FBW7 activator | GPR151 activ
COc1ccc(S(=O)(=O)Nc2cc(OC)ccc2OC)cc1 | 61* | -10 | 0 | 3
O=C(OCCN1CCCC1=O)c1cc(Br)ccc1Cl | -1 | -6 | 0 | -1
CCC(=O)N1c2c(C)cc(C)cc2-c2c(ssc2=S)C1(C)C | 6 | 26 | -1 | 1
Cc1cccc(NC(=O)c2ccc(N3C(=O)C4C5C=CC(C6CC56)C4C3=O)cc2)c1 (stereo not drawn) | -9 | -12 | 0 | -1
O=C1N[C@@H](Cc2c[nH]c3ccccc23)C(=O)N2CCN(C(=O)c3cccs3)C[C@H]12 | -4 | 1 | 0 | 1
COc1ccccc1N1CCN(c2c(-c3ccc(C)cc3)c(=O)c2=O)CC1 | 71* | -3 | 0 | 4
c1ccc(C2=NNC(=NC3CC3)SC2)cc1 | 80* | -7 | 0 | -10
COc1cc(/C=N/NC(=O)c2cc(OC)c(OC)c(OC)c2)ccc1O | 56* | 1 | 0 | 1
Cc1ccc(S(=O)(=O)N(Cc2ccccc2)c2ccccc2C(=O)NCCSc2nc3ccccc3s2)cc1 | -2 | 2 | 0 | -1
CCn1c(COc2ccc(OC)cc2)nnc1SCC(=O)NC1CCCCC1 | 6 | 7 | 0 | 1
CNC(=O)c1ccccc1Nc1cc(Nc2ccc3c(c2)CC(=O)N3)ncc1C(F)(F)F | 51* | 16 | 0 | 0
O=C(Cc1cn(-c2ccc(Nc3ccc(N4CCOCC4)cc3)nn2)c2ccccc12)NCc1cccnc1 | 12 | 10 | 0 | -1
CN1C(=S)SC(N2OC3C(=O)N(c4ccccc4)C(=O)C3C2c2ccc([N+](=O)[O-])cc2)C1(C)C (stereo not drawn) | -9 | -9 | 0 | 0
O=C(Cc1ccc2c(c1)OCO2)Nc1cc(Nc2ccccc2-c2ncn[nH]2)c(C(F)(F)F)cn1 | 60* | 12 | 1 | -2
CN(C)c1ccc(-c2nc3ccc(N)cc3[nH]2)cc1 | 78* | 21 | 0 | -9
CCN(CC)c1cc(C)nc(Nc2ccc(NC(=O)C(C)C)cc2)n1 | 48* | 13 | 0 | -1
CCOc1ccccc1Nc1c(-c2ccccc2)c(=O)c1=O | -8 | -1 | 0 | -1
O=C(NCCn1cc(SCC(=O)N2CCCCCC2)c2ccccc21)c1c(F)cccc1F | 34* | 7 | -1 | 3
NC(=O)c1ccc(-c2nc(NCCCN3CCCC3=O)c3ncn(-c4ccsc4)c3n2)cc1 | 49* | 3 | 0 | 0
c1ccc(C(c2nnnn2C2CCCC2)N2CCCCCC2)nc1 (stereo not drawn) | 13 | 0 | -1 | 0
CCn1c2cc(C)sc2c2cnn(CC(=O)N3C(C)CCCC3C)c(=O)c21 (stereo not drawn) | 4 | 4 | 0 | 0
CC1=C/C(=N\S(=O)(=O)c2ccc(C)cc2)C=CC1=O | 2 | 71* | 0 | 1
CC(=O)Nc1cccc(-c2cnc(N3CCN(C(=O)c4ccco4)CC3)c3nccn23)c1 | 92* | 16 | 3.2* | -5
CC(C)CC1N=C2c3ccccc3N=C(SCc3ccc(Cl)cc3)N2C1=O (stereo not drawn) | -21 | 12 | 0 | 2
c1ccc2c(Nc3nc(Nc4ccc5c(c4)OCO5)c4ncn(-c5ccsc5)c4n3)nccc2c1 | 49* | 4 | 0 | 1
SMILES | TEAD-YAP block | MITF primary | FBW7 activator | GPR151 activ
O=C(c1cc(COc2ccc3ncccc3c2)on1)N1CCCC(OCc2ccccn2)C1 (stereo not drawn) | 39* | 6 | 0 | 2
CC(C)(C)C1CCc2c(sc(NC(=O)c3ccccc3)c2C(=O)O)C1 (stereo not drawn) | 91* | 9 | 0 | 1
COc1ccc(-n2c(Cc3ccccc3)n[nH]c2=S)c(OC)c1 | 5 | 10 | 0 | 2
Cc1ccc(/C=C2\SC(=S)N(/N=C/c3cc([N+](=O)[O-])ccc3O)C2=O)o1 | 3 | 74* | -1 | 0
CCc1cc2c(NCCc3ccccc3)ncnc2s1 | 36* | 0 | 0 | 2
CCOc1ccc(NC(=O)NN2CCN(C)CC2)cc1 | -2 | 0 | 0 | 0
COc1cc(Nc2nc(C)cc(Nc3ccc(N4CCOCC4)cc3)n2)cc(OC)c1OC | 70* | 7 | 0 | 0
CCc1cccc2c1N=C/C2=C\c1c(O)n(Cc2ccccc2)c(=O)[nH]c1=O | -9 | 3 | -1 | -2
Nc1c(C(=O)Nc2ccc(Br)cc2)nnn1Cc1cccc(Cl)c1 | 6 | 17 | 0 | 0
CCc1ccc(N2C(=O)C(Cl)=C(Nc3cccc(OC)c3)C2=O)cc1 | 54* | 13 | 0 | 1
O=C(Nc1ccc2oc(-c3ccc(-c4ccccc4)cc3)nc2c1)c1ccco1 | -3 | 3 | 2.5* | -1
CCC(=O)c1ccc(OCC(O)CNC2CCCCCC2)cc1 (stereo not drawn) | 9 | 0 | 0 | 3
COc1ccc(O)c(/C=N\NC(=O)CCn2nnc3ccccc32)c1 | 6 | 35 | 0 | 1
O=S(=O)(Nc1cccc(-c2ccc3nncn3n2)c1)c1cccc(C(F)(F)F)c1 | -8 | 16 | 0 | -1
CCCCN1/C(=C/c2ccc3cc(OC)ccc3[n+]2CC)Sc2ccc(OC)cc21 | 89* | 18 | -1 | 2
COc1ccc(-c2c(C)oc3cc(OS(C)(=O)=O)ccc3c2=O)cc1OC | 34* | 13 | 0 | -1
O=C1N[C@@H](Cc2ccccc2)C(=O)N2CCN(Cc3ccc(Cl)cc3)C[C@H]12 | 2 | -5 | 2.1* | -2
CC1(C)S[C@@H]2[C@H](NC(=O)[C@H](C(=O)O)c3cccs3)C(=O)N2[C@H]1C(=O)O | -3 | -17 | 0 | 1
O=C(O)c1cc(-c2cccnc2)nc2ccc(S(=O)(=O)N3CCCCCC3)cc12 | 7 | 3 | 0 | 1
COc1cc2nc(CN3CCN(c4ccccn4)CC3)[nH]c(=O)c2cc1OC | 73* | 0 | 0 | 2
CNC(=O)c1ccccc1Nc1cc(NC(=O)Cc2ccccc2)ncc1C(F)(F)F | 72* | -24 | 0 | 3
CC(=O)N(C1=C(N2CCCC2)C(=O)c2ccccc2C1=O)c1ccc(Cl)c(Cl)c1 | 14 | 21 | 0 | -3
Cc1ccc2nc(-c3ccc(O)c(O)c3)cn2c1 | 54* | 0 | 0 | -7
CCOc1ccc(S(=O)(=O)Nc2cc(OC)c(Cl)cc2OC)cc1 | 63* | 5 | 0 | 0
Cc1ccc(/C=C2\N=C(c3cccc([N+](=O)[O-])c3)OC2=O)o1 | -1 | 5 | 0 | 0
NC(=O)c1cnc(Nc2nccc3ccccc23)s1 | -19 | 13 | 0 | 4
O=S(=O)(O)c1cc(O)c2cc(Nc3ccccc3)ccc2c1 | 12 | 44 | 0 | 1
COc1ccc(NC(=O)Cn2cnc3sc4c(c3c2=O)CCC(C)C4)c([N+](=O)[O-])c1 (stereo not drawn) | -3 | 13 | 0 | 2

Bioassay records from PubChem.
